Test results as given in the supplement of paper PMC8728848.
About 410 targets per protein were measured; listed, in parts, are those with the strongest signals and a random draw of the rest.

How the values were obtained:
Assay in all cases: glycan array binding signal (z-score within array); higher = stronger binding
Settings in all cases: glycan notation: IUPAC condensed, linker removed
[1] = target: Gal(b1-4)GlcNAc(b1-3)Gal(b1-4)GlcNAc(b1-2)[Gal(b1-4)GlcNAc(b1-3)Gal(b1-4)GlcNAc(b1-6)]Man(a1-6)[Gal(b1-4)GlcNAc(b1-3)Gal(b1-4)GlcNAc(b1-2)Man(a1-3)]Man(b1-4)GlcNAc(b1-4)GlcNAc
Procedure, shortened: (§1)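 The binding signal is a Z-score computed within each array. Data were drawn from 3228 arrays in the Consortium for Functional Glycomics database, restricted to those with a known protein sequence. Scores were averaged over arrays of the same protein sequence at different concentrations or buffers, and over linkers, and negative values can be taken as non-binding.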

[2] = target: Gal(b1-4)GlcNAc(b1-3)Gal(b1-4)GlcNAc(b1-3)Gal(b1-4)GlcNAc(b1-2)Man(a1-3)[Gal(b1-4)GlcNAc(b1-3)Gal(b1-4)GlcNAc(b1-3)Gal(b1-4)GlcNAc(b1-2)Man(a1-6)]Man(b1-4)GlcNAc(b1-4)[Fuc(a1-6)]GlcNAc
Procedure, shortened: as §1

[3] = target: Gal(b1-4)GlcNAc(b1-3)Gal(b1-4)GlcNAc(b1-3)Gal(b1-4)GlcNAc(b1-3)Gal(b1-4)GlcNAc(b1-2)Man(a1-3)[Gal(b1-4)GlcNAc(b1-3)Gal(b1-4)GlcNAc(b1-3)Gal(b1-4)GlcNAc(b1-3)Gal(b1-4)GlcNAc(b1-2)Man(a1-6)]Man(b1-4)GlcNAc(b1-4)[Fuc(a1-6)]GlcNAc
Procedure, shortened: as §1

[4] = target: Gal(b1-4)GlcNAc(b1-3)Gal(b1-4)GlcNAc(b1-3)Gal(b1-4)GlcNAc(b1-3)Gal(b1-4)GlcNAc(b1-3)Gal(b1-4)GlcNAc(b1-2)[Gal(b1-4)GlcNAc(b1-3)Gal(b1-4)GlcNAc(b1-3)Gal(b1-4)GlcNAc(b1-3)Gal(b1-4)GlcNAc(b1-3)Gal(b1-4)GlcNAc(b1-6)]Man(a1-6)[Gal(b1-4)GlcNAc(b1-3)Gal(b1-4)GlcNAc(b1-3)Gal(b1-4)GlcNAc(b1-3)Gal(b1-4)GlcNAc(b1-3)Gal(b1-4)GlcNAc(b1-2)Man(a1-3)]Man(b1-4)GlcNAc(b1-4)[Fuc(a1-6)]GlcNAc
Procedure, shortened: as §1

[5] = target: Gal(b1-4)GlcNAc(b1-3)Gal(b1-4)GlcNAc(b1-6)[Gal(b1-3)]GalNAc
Procedure, shortened: as §1

GalNAc(b1-4)Gal(b1-4)Glc = target: GalNAc(b1-4)Gal(b1-4)Glc
Procedure, shortened: as §1

GalNAc(b1-4)GlcNAc = target: GalNAc(b1-4)GlcNAc
Procedure, shortened: as §1

[6] = target: GalNAc(b1-4)GlcNAc(b1-2)Man(a1-3)[GalNAc(b1-4)GlcNAc(b1-2)Man(a1-6)]Man(b1-4)GlcNAc(b1-4)GlcNAc
Procedure, shortened: as §1

[7] = target: GalNAc3S(b1-4)[Fuc(a1-3)]GlcNAc
Procedure, shortened: as §1

GalNAc6S(b1-4)GlcNAc = target: GalNAc6S(b1-4)GlcNAc
Procedure, shortened: as §1

[8] = target: GlcA3S(b1-3)Gal(b1-4)GlcNAc(b1-2)Man
Procedure, shortened: as §1

[9] = target: GlcNAc(a1-4)Gal(b1-4)GlcNAc(b1-3)Gal(b1-4)Glc
Procedure, shortened: as §1

[10] = target: GlcNAc(b1-2)[GlcNAc(b1-4)]Man(a1-3)[GlcNAc(b1-2)Man(a1-6)]Man(b1-4)GlcNAc(b1-4)GlcNAc
Procedure, shortened: as §1

[11] = target: GlcNAc(b1-3)Gal(b1-4)GlcNAc(b1-2)Man(a1-3)[GlcNAc(b1-3)Gal(b1-4)GlcNAc(b1-2)Man(a1-6)]Man(b1-4)GlcNAc(b1-4)[Fuc(a1-6)]GlcNAc
Procedure, shortened: as §1

GlcNAc(b1-3)GalNAc = target: GlcNAc(b1-3)GalNAc
Procedure, shortened: as §1

GlcNAc(b1-3)Man = target: GlcNAc(b1-3)Man
Procedure, shortened: as §1

[12] = target: GlcNAc(b1-4)Gal(b1-4)GlcNAc
Procedure, shortened: as §1

Man(a1-6)Man = target: Man(a1-6)Man
Procedure, shortened: as §1

[13] = target: Neu5Ac(a2-3)Gal(b1-3)GalNAc
Procedure, shortened: as §1

[14] = target: Neu5Ac(a2-3)Gal(b1-3)GlcNAc(b1-2)Man(a1-3)[Neu5Ac(a2-3)Gal(b1-3)GlcNAc(b1-2)Man(a1-6)]Man(b1-4)GlcNAc(b1-4)GlcNAc
Procedure, shortened: as §1

[15] = target: Neu5Ac(a2-3)Gal(b1-3)GlcNAc(b1-3)GalNAc
Procedure, shortened: as §1

[16] = target: Neu5Ac(a2-3)Gal(b1-3)[Fuc(a1-4)]GlcNAc(b1-3)Gal(b1-3)[Fuc(a1-4)]GlcNAc
Procedure, shortened: as §1

[17] = target: Neu5Ac(a2-3)Gal(b1-3)[Neu5Ac(a2-6)]GlcNAc(b1-3)[Fuc(a1-3)[Gal(b1-4)]GlcNAc(b1-6)]Gal(b1-4)Glc
Procedure, shortened: as §1

Neu5Ac(a2-3)Gal(b1-4)Glc = target: Neu5Ac(a2-3)Gal(b1-4)Glc
Procedure, shortened: as §1

[18] = target: Neu5Ac(a2-3)Gal(b1-4)GlcNAc(b1-3)Gal(b1-4)GlcNAc(b1-3)Gal(b1-4)GlcNAc
Procedure, shortened: as §1

[19] = target: Neu5Ac(a2-6)Gal(b1-3)GlcNAc(b1-3)[Gal(b1-4)GlcNAc(b1-6)]Gal(b1-4)Glc
Procedure, shortened: as §1

[20] = target: Neu5Ac(a2-8)Neu5Ac(a2-3)Gal(b1-4)GlcNAc
Procedure, shortened: as §1

[21] = target: Neu5Ac(a2-8)Neu5Ac(a2-8)Neu5Ac
Procedure, shortened: as §1

[22] = target: Neu5Gc(a2-3)Gal(b1-4)GlcNAc
Procedure, shortened: as §1

[23] = target: Neu5Gc(a2-6)Gal(b1-4)GlcNAc
Procedure, shortened: as §1

B1: SabA (Helicobacter pylori) (protein)
chain: MGSSHHHHHHSSGLVPRGSHMENLYFQGEDNGFFVSAGYQIGEAVQMVKNTGELKNLNEKYEQLSQYLNQVASLKQSIQNANNIELVNSSLNYLKSFTNNNYNSTTQSPIFNAVQAVITSVLGFWSLYAGNYFTFFVGKKVGDSGQPASVQGNPPFKTIIENCSGIENCAMDQTTYDKMKKLAEDLQAAQTNSATKGNNLCALSGCAATDSTSNPPNSTVSNALNLAQQLMDLIANTKTAMMWKNIVISGVSNTSGAITSTNYPTQYAVFNNIKAMIPILQQAVTLSQSNHTLSASLQAQATGSQTNPKFAKDIYTFAQNQKQVISYAQDIFNLFNSIPAEQYKYLEKAYLKIPNAGSTPTNPYRQVVNLNQEVQTIKNNVSYYGNRVDAALSVARDVYNLKSNQAEIVTAYNDAKTLSEEISKLPHNQVNTKDIVTLPYDKNAPAAGQSNYQINPEQQSNLNQALAAMSNNPFKKVGMISSQNNNGA
With B1 the “glycan array binding signal (z-score)” value [1] was 2.39, the “glycan array binding signal (z-score)” value [2] was -0.537 and the “glycan array binding signal (z-score)” value [3] was 0.132. The “glycan array binding signal (z-score)” value [4] was -0.103, the “glycan array binding signal (z-score)” value [5] was -0.494 and the “glycan array binding signal (z-score)” value (GalNAc(b1-4)Gal(b1-4)Glc) was 1.6. The “glycan array binding signal (z-score)” value (GalNAc(b1-4)GlcNAc) was 0.676, the “glycan array binding signal (z-score)” value [6] was 2.98 and the “glycan array binding signal (z-score)” value [7] was -0.298. The “glycan array binding signal (z-score)” value (GalNAc6S(b1-4)GlcNAc) was 0.834, the “glycan array binding signal (z-score)” value [8] was -0.867 and the “glycan array binding signal (z-score)” value [9] was -0.716. For the same binder, the “glycan array binding signal (z-score)” value [10] was -0.287, the “glycan array binding signal (z-score)” value [11] was 0.826 and the “glycan array binding signal (z-score)” value (GlcNAc(b1-3)GalNAc) was 0.191. For the same binder, the “glycan array binding signal (z-score)” value (GlcNAc(b1-3)Man) was 1.69, the “glycan array binding signal (z-score)” value [12] was -0.173 and the “glycan array binding signal (z-score)” value (Man(a1-6)Man) was -0.738. For the same binder, the “glycan array binding signal (z-score)” value [13] was 0.965, the “glycan array binding signal (z-score)” value [14] was 1.79 and the “glycan array binding signal (z-score)” value [15] was -0.131. For the same binder, the “glycan array binding signal (z-score)” value [16] was 0.27, the “glycan array binding signal (z-score)” value [17] was -0.626 and the “glycan array binding signal (z-score)” value (Neu5Ac(a2-3)Gal(b1-4)Glc) was 2.88. For the same binder, the “glycan array binding signal (z-score)” value [18] was 0.051, the “glycan array binding signal (z-score)” value [19] was -0.762 and the “glycan array binding signal (z-score)” value [20] was -0.714. For the same binder, the “glycan array binding signal (z-score)” value [21] was -0.39, the “glycan array binding signal (z-score)” value [22] was -0.614 and the “glycan array binding signal (z-score)” value [23] was 0.779.
